Test results reported in the supplement of paper PMC6897291.
Structures can show the parent of a compound that is named as a salt.

Tests used:
U-2932 [1] = assay: growth inhibition by drug alone (1 - RLU/untreated control) (fraction); higher = stronger inhibition; details: 177Lu-lilotomab satetraxetan 0 ug/ml
Procedure, shortened: (§1)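 With or without 18 h pretreatment by a radiolabelled anti-CD37 antibody conjugate (~600 MBq/mg; 0.5 µg/ml RIVA, 1 µg/ml U-2932), RIVA and U-2932 cells were washed and plated at 3,000 cells/well. Pre-printed compound doses were 10/100 nM for RIVA and 10/1,000 nM for U-2932. Growth inhibition uses RealTime-Glo RLU relative to the untreated no-drug wells. The calculation is 1 − RLU/mean of 48 such wells per plate, with reads daily from day 3 after 1 h at 37°C.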

RIVA [2] = assay: as above; details: 177Lu-lilotomab satetraxetan 0 ug/ml
Procedure, shortened: as §1

U-2932 [3] = assay: growth inhibition by drug plus 177Lu-lilotomab satetraxetan (1 - RLU/untreated control) (fraction); higher = stronger inhibition; details: 177Lu-lilotomab satetraxetan 1 ug/ml
Procedure, shortened: as §1

RIVA [4] = assay: as above; details: 177Lu-lilotomab satetraxetan 0.5 ug/ml
Procedure, shortened: as §1

Structure (SMILES)	growth inhibition by drug alone (U-2932 [1]; 10 nM, time (day): 3)	growth inhibition by drug alone (U-2932 [1]; 10 nM, time (day): 4)	growth inhibition by drug alone (U-2932 [1]; 10 nM, time (day): 5)	growth inhibition by drug alone (U-2932 [1]; 10 nM, time (day): 6)	growth inhibition by drug alone (U-2932 [1]; 1000 nM, time (day): 3)	growth inhibition by drug alone (U-2932 [1]; 1000 nM, time (day): 4)	growth inhibition by drug alone (U-2932 [1]; 1000 nM, time (day): 5)	growth inhibition by drug alone (U-2932 [1]; 1000 nM, time (day): 6)	growth inhibition by drug alone (RIVA [2]; 10 nM, time (day): 3)	growth inhibition by drug alone (RIVA [2]; 10 nM, time (day): 4)	growth inhibition by drug alone (RIVA [2]; 10 nM, time (day): 5)	growth inhibition by drug alone (RIVA [2]; 10 nM, time (day): 6)	growth inhibition by drug alone (RIVA [2]; 100 nM, time (day): 3)	growth inhibition by drug alone (RIVA [2]; 100 nM, time (day): 4)	growth inhibition by drug alone (RIVA [2]; 100 nM, time (day): 5)	growth inhibition by drug alone (RIVA [2]; 100 nM, time (day): 6)	growth inhibition by drug plus 177Lu-lilotomab satetraxetan (U-2932 [3]; 10 nM, time (day): 3)	growth inhibition by drug plus 177Lu-lilotomab satetraxetan (U-2932 [3]; 10 nM, time (day): 4)	growth inhibition by drug plus 177Lu-lilotomab satetraxetan (U-2932 [3]; 10 nM, time (day): 5)	growth inhibition by drug plus 177Lu-lilotomab satetraxetan (U-2932 [3]; 10 nM, time (day): 6)	growth inhibition by drug plus 177Lu-lilotomab satetraxetan (U-2932 [3]; 1000 nM, time (day): 3)	growth inhibition by drug plus 177Lu-lilotomab satetraxetan (U-2932 [3]; 1000 nM, time (day): 4)	growth inhibition by drug plus 177Lu-lilotomab satetraxetan (U-2932 [3]; 1000 nM, time (day): 5)	growth inhibition by drug plus 177Lu-lilotomab satetraxetan (U-2932 [3]; 1000 nM, time (day): 6)	growth inhibition by drug plus 177Lu-lilotomab satetraxetan (RIVA [4]; 10 nM, time (day): 3)	growth inhibition by drug plus 177Lu-lilotomab satetraxetan (RIVA [4]; 10 nM, time (day): 4)	growth inhibition by drug plus 177Lu-lilotomab satetraxetan (RIVA [4]; 10 nM, time (day): 5)	growth inhibition by drug plus 177Lu-lilotomab satetraxetan (RIVA [4]; 10 nM, time (day): 6)	growth inhibition by drug plus 177Lu-lilotomab satetraxetan (RIVA [4]; 100 nM, time (day): 3)	growth inhibition by drug plus 177Lu-lilotomab satetraxetan (RIVA [4]; 100 nM, time (day): 4)	growth inhibition by drug plus 177Lu-lilotomab satetraxetan (RIVA [4]; 100 nM, time (day): 5)	growth inhibition by drug plus 177Lu-lilotomab satetraxetan (RIVA [4]; 100 nM, time (day): 6)
Nc1ccc(C(=O)Nc2cccc(-c3nc(N4CCOCC4)c4oc5ncccc5c4n3)c2)cn1	0.123	0.0927	0.0179	-0.0139	0.195	0.203	0.118	0.206	-0.00332	-0.02	-0.0954	-0.385	0.0916	0.0201	0.0261	-0.0381	0.00496	0.0368	0.0937	0.133	0.163	0.259	0.223	0.329	0.467	0.548	0.558	0.579	0.541	0.566	0.558	0.533
Nc1ncn([C@@H]2O[C@H](CO)[C@@H](O)[C@H]2O)c(=O)n1 [Azacitidine (Vidaza)]	-0.0982	-0.0929	-0.0726	-0.0507	-0.188	-0.0618	0.0181	0.17	-0.294	-0.286	-0.358	-0.438	-0.343	-0.332	-0.3	-0.406	-0.107	-0.0484	0.0134	-0.00849	-0.0673	0.0405	0.146	0.324	0.407	0.483	0.506	0.5	0.241	0.37	0.362	0.374
Cn1cc(-c2ccc3nnc(Sc4ccc5ncccc5c4)n3n2)cn1	0.0784	0.0569	-0.0234	-0.0672	0.09	0.0464	-0.0633	-0.0059	0.0128	0.0644	0.0167	-0.227	-0.0367	0.0223	0.00017	-0.0611	0.0469	0.105	0.177	0.212	0.0614	0.085	0.142	0.222	0.61	0.637	0.638	0.635	0.458	0.538	0.561	0.584
O=C(CCCCCCC(=O)Nc1cccnc1)NO [Pyroxamide]	-0.0932	-0.0929	-0.129	-0.234	0.82	0.79	0.759	0.717	-0.263	-0.352	-0.468	-0.514	-0.333	-0.305	-0.265	-0.306	-0.106	-0.0647	-0.00568	0.0937	0.6	0.542	0.472	0.474	0.358	0.433	0.464	0.49	0.454	0.507	0.511	0.509
Cc1ccc(S(=O)(=O)C=CC#N)cc1	0.107	0.0923	-0.0275	-0.041	-0.00518	0.09	0.058	-0.0332	0.0697	-0.00988	-0.0606	-0.287	0.12	0.0423	0.00106	-0.129	0.00206	0.0303	0.0547	0.0948	0.00618	0.193	0.194	0.225	0.414	0.5	0.522	0.534	0.401	0.472	0.47	0.452
O=C1c2c(O)ccc(O)c2C(=O)c2c(NCCNCCO)ccc(NCCNCCO)c21 [Mitoxantrone Hydrochloride]	0.436	0.52	0.635	0.732	0.945	0.971	0.981	0.986	0.293	0.565	0.667	0.759	0.568	0.82	0.873	0.904	0.559	0.694	0.81	0.881	0.971	0.982	0.987	0.99	0.83	0.913	0.95	0.968	0.736	0.92	0.947	0.962
O=C(NOC[C@H](O)CO)c1ccc(F)c(F)c1Nc1ccc(I)cc1F	0.189	0.198	0.0482	0.0357	0.152	0.19	0.102	0.0951	0.198	0.141	0.026	-0.212	0.191	0.122	0.0195	-0.189	0.138	0.163	0.15	0.218	0.162	0.231	0.189	0.269	0.487	0.514	0.508	0.496	0.552	0.532		
